Here are results for 22 molecules from PMC12136788.

T1: UNK ZnF1-6 (called full-length) (human, UniProt Q9C0B0 30-357)
T1 sequence: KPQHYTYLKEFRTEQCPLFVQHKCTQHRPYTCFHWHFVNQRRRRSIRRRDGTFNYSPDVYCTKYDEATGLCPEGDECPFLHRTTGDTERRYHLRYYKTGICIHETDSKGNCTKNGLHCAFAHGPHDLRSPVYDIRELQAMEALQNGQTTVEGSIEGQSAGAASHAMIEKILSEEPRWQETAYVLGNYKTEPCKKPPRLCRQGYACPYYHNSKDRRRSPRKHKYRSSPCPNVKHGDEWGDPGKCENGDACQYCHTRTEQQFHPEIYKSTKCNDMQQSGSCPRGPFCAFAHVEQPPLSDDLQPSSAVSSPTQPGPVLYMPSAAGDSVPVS

B1: chr17:32711987:32712195:-|CDS|ENSG00000176658|control|control|control (ssRNA)
RNA: GGGAGUUCUACAGUCCGACGAUCUCCUUCAGACAAAGAGGCUGUCAAGAAACUAAUUGAACGGUGUGGUUUUCAGGAUGAUGUAGCUUAUGGGAAGACCAAAAUUUUCAUUCGAACACCCCGAACAUUGUUUACCUUGGAAGACAACAGAGGAUUGAGCAUCA
B2: chr12:293013:293114:-|CDS|ENSG00000073614|unk|FALSE|bound_elsewhere (ssRNA)
RNA: GGGAGUUCUACAGUCCGACGAUCACUAAAAGUGAAAGGAAAGGACUCUUCAGAGAAGAAACGGAAACGGAAGCUAGAAAAGGUAGAGCAACUUUUUGGAGAAGGAAAACAGAAGUCCAAGGAGUUAAAGAAAAUGGACAAACCCAACAGAGGAUUGAGCAUCA
B3: chr1:228098150:228098251:+|3pUTR|ENSG00000143761|msi1_unk|total|mutant (ssRNA)
RNA: GGGAGUUCUACAGUCCGACGAUCGCACCGUGCUGUAAAUGUGGCAGACGCAGCCUGCGGCCAGGCUUUUUAUUUAAUGUAAACCGUUUUUGUUUCCAAUGAGGCAGUUUCUGGUACUCCUAUGCAAUAUUACUCAGCUUUUUUCAACAGAGGAUUGAGCAUCA
B4: chr7:50445662:50445763:-|CDS|ENSG00000132436|msi1|FALSE|unique (ssRNA)
RNA: GGGAGUUCUACAGUCCGACGAUCGUUAUCUCAACGGGGAGAUGGUGAGCAUGAAUCUUCUAGAAGGAUAAAAACAGAAUUUUUAGUUCAAUUAGAUGGAGCAACAACAUCUUCUGAAGAUCGUAUCCUAGUGGUGGGAGCAACCAACAGAGGAUUGAGCAUCA
B5: chr4:150265445:150265561:-|3pUTR|ENSG00000198589|unk|FALSE|bound_elsewhere (ssRNA)
RNA: GGGAGUUCUACAGUCCGACGAUCGGAUUAGCAAAGCAGAAAACUGGCUGCUGGGUUCUGUAGUUUUAAAAAAUCUAUAUUUUUAGUCAUAAUGAGAAGUCUAUUUUCACCAAUUAUGGAAACAUACAGUGGAGCAAGUAAACCCAACAGAGGAUUGAGCAUCA
B6: chr4:150265445:150265561:-|3pUTR|ENSG00000198589|unk|total|mutant (ssRNA)
RNA: B5 RNA with U28C, A29C, U60C, A61C, U83C, A84C
B7: chr17:81921741:81921842:-|3pUTR|ENSG00000197063|msi1|FALSE|unique (ssRNA)
RNA: GGGAGUUCUACAGUCCGACGAUCAAUUAUAUGUUUAAAAGUUAAAGAAAAAAGAGCUGCAGAGUAUUUAUAAAACUGUCUUUUAGAAAAAAAACAAGCAAGAAGACCAUUUGACCAUAUGAAUGGAAAAGGGAAGAAAGUAUACAACAGAGGAUUGAGCAUCA
B8: chr8:74853834:74853946:+|3pUTR|ENSG00000137558|unk|FALSE|unique (ssRNA)
RNA: GGGAGUUCUACAGUCCGACGAUCAAGUGCUUUUUUUUUUCUGAAUUAAUUAGGUAUUGGUAAAAUAUAUUUUUAAAUUUAGUUAGCUUUAUAAACACAAUUAGAAUUACAAUUAAUUAACAGAGGUAUAAUUGUCUCACUUUCCAACAGAGGAUUGAGCAUCA
B9: chr21:43695798:43695899:+|3pUTR|ENSG00000160208|msi1|FALSE|unique (ssRNA)
RNA: GGGAGUUCUACAGUCCGACGAUCACAAUAUUUUGUAAAAUGAUGCUUCCCCCUUCUCCAUGGUCUAGUCAAUUUUGUACAAUUAGGUAUCUGACUUUACAAGUUUGUUAUCCUUUCUAAUUUUUACUGAACUGAAAGCACAAACAACAGAGGAUUGAGCAUCA
B10: ENSG00000198589:be:win_8701|3pUTR|ENSG00000198589|bound_else_gene|NA|bound_elsewhere_windowed (ssRNA)
RNA: GGGAGUUCUACAGUCCGACGAUCUGUAGUCUUUGCUUGACUUUUUUGGGGGGGAUUAGCAAAGCAGAAAACUGGCUGCUGGGUUCUGUAGUUUUAAAAAAUCUAUAUUUUUAGUCAUAAUGAGAAGUCUAUUUUCACCAAUUACAACAGAGGAUUGAGCAUCA
B11: chr9:122240152:122240253:-|3pUTR|ENSG00000119446|msi1|FALSE|unique (ssRNA)
RNA: GGGAGUUCUACAGUCCGACGAUCCUUCUUGGAGUAUAGAAUUCACCAUUUUAUCCGUAAGUCUUCAAAGGAUUAUGGUGGACUAGAACUUACAUAGUGCAAAAUAGUCUUCUAUUUUUAAUAGGAACUUAGAAAAAACUUAGACAACAGAGGAUUGAGCAUCA
B12: chr12:123662440:123662541:+|3pUTR|ENSG00000111358|unk|FALSE|unique (ssRNA)
RNA: GGGAGUUCUACAGUCCGACGAUCAAUGGAAAUCACAAUUUUAAGUCUAGGAAAUAAAGUAUUAUAUAUACUUUCAAACAAGCUAGCAAGGCUUUUAUUAUUACUUUUUUAUUUGAAAUAUCUUAUAUAUUUGGUUAGUUCUGUCAACAGAGGAUUGAGCAUCA
B13: chr3:121431430:121432303:-|three_prime_utr|ENSG00000051341|control|control|control (ssRNA)
RNA: GGGAGUUCUACAGUCCGACGAUCUGGAAAGAACAGAGAUUACCCUUUCACCUACCUCAGCAAAACAAACUUUCAAGUCUUGAUAGACUUAGCCUAGUAAUUUUAUAGUGAGAGUUUCAAACUAUAUAUCAGUGUCUAUAGCAUCAACAGAGGAUUGAGCAUCA
B14: ENSG00000120802:stop:overlap|stop_codon|ENSG00000120802|stop_codon|NA|stop_codon (ssRNA)
RNA: GGGAGUUCUACAGUCCGACGAUCGUGGAACAUUAUUUGGAGGAGAAGUAUGCAAAGUAAUUAAAAAGCGUGGAAAUAAACACUAGUAAAAUUAAGGACAAAAAGACAUCUAUCUUAUCUUUCAGGUACUUUAUGCCAACAUUUCAACAGAGGAUUGAGCAUCA
B15: chr11:22846921:22847509:-|three_prime_utr|ENSG00000255359|control|control|control (ssRNA)
RNA: GGGAGUUCUACAGUCCGACGAUCCUCCACCAUUUCGGAAAAAUAAACACAGUGCAAGUAUUUAAUAUCCAAGCUACAGGCUCUAGAAUUUUAUUAAAUGCCAUCUCUCACUACCAUAUUUUUCUUUCCUGUGGUAAACUUGAACAACAGAGGAUUGAGCAUCA
B16: chr6:119178661:119178762:-|3pUTR|ENSG00000111885|msi1|FALSE|unique (ssRNA)
RNA: GGGAGUUCUACAGUCCGACGAUCGAAAGAAGCUUUGCCAAUUUUACUUAUUCGUGAUCAAUCAAGGAAAAUCUAAUAAAUUUUAGGCCAAAUAAGAAUAUAGCAUAUUUAGUAUGGUUAUAGUCAACACAGAGAUCACAACUUCAACAGAGGAUUGAGCAUCA
B17: ENSG00000107863:be:win_4801|CDS|ENSG00000107863|bound_else_gene|NA|bound_elsewhere_windowed (ssRNA)
RNA: GGGAGUUCUACAGUCCGACGAUCUCCAGUCGACUGAGCCCUGAGGUGCAAUCCGUGGCAGAGAGCAAGGGGGACGAGGCAGAUGACGAGAGAAGCGAACUCAUCAGUGAAGGGCGGCCUGUGGAAACCGACAGCGAGAGCGAGCAACAGAGGAUUGAGCAUCA
B18: chr17:41691520:41691533:+|3pUTR|ENSG00000173812|msi1_unk|total|mutant (ssRNA)
RNA: GGGAGUUCUACAGUCCGACGAUCGGAACAAAUCUCAAACUGAUCCAUCAGUCAUGCCGCCCGCUGCCGAGCUUGCAACUUAACCGCAGCAGCUGCCCAAUGCCAUGUGAAGUAACAAACUGGUUUUUGGUUUUUUUUUCCCCUCAACAGAGGAUUGAGCAUCA
B19: chr19:5558166:5561399:-|three_prime_utr|ENSG00000223573|control|control|control (ssRNA)
RNA: GGGAGUUCUACAGUCCGACGAUCCCAGCUGAUGCACACUGCUUCAGACACUCCUGCUGGAGCCCCAGUCCCUGACAAGGACCUAGGACAUUUUUGCUCCUGCCCAGCCUAUCGGGAGGGAGCCUUGAGCCUUUCAGCUCUGCUCAACAGAGGAUUGAGCAUCA
B20: ENSG00000070961:be:win_51|CDS|ENSG00000070961|bound_else_gene|NA|bound_elsewhere_windowed (ssRNA)
RNA: GGGAGUUCUACAGUCCGACGAUCUUUGAAGGAAGCUAAUCAUGAUGGAGACUUUGGAAUUACGCUCGCAGAGCUGCGGGCUCUCAUGGAGCUCAGGUCCACAGAUGCAUUACGAAAAAUACAGGAAAGCUAUGGAGAUGUCUACAACAGAGGAUUGAGCAUCA
B21: chr16:48080881:48083801:-|three_prime_utr|ENSG00000140798|control|control|control (ssRNA)
RNA: GGGAGUUCUACAGUCCGACGAUCUGAGUUUGACAAGCCUGAAGUCCUUGCAGAGAAGCCAGAUUCUGCAUUUGCGAUGUUACUAGCAGCAGAAGUCAGAUUGUAGAGGUCCUGGCGGCUGAUUCUAGAGGAGGAAGAGGCUCUCAACAGAGGAUUGAGCAUCA
B22: chr1:205790044:205790145:-|3pUTR|ENSG00000133065|msi1|FALSE|bound_elsewhere (ssRNA)
RNA: GGGAGUUCUACAGUCCGACGAUCAGAUUCUUCUGCCUCUUUCUCCUUUCCAGACCCCUACUCUGUGCAGUGCUGACCACAGCUAGAGCCACCGCCCCAUUGCUCAACCAGUAUUUAUUUCCCUAAACGACCCUUCCUCACAUUCAACAGAGGAUUGAGCAUCA

Substitutions are numbered along the chain they refer to. In all, about 5,800 sequences were measured (“enrichment r”: median about 0.68, highest 2% from about 11 on). This is one part of a sample in which the highest values are shown more often than they occur.

The assay deals with T1, UNK ZnF1-6 (called full-length). The experiment in a line: nsRBNS (natural sequence RNA bind-n-seq); RBNS binding buffer (assumed for nsRBNS): 25 mM Tris pH 7.5, 150 mM KCl, 3 mM MgCl2, 0.01% Triton X-100, 500 ug/ml BSA, 20 U/ml SUPERase-In, 4 C; UNK is unkempt and MSI1 is Musashi-1; names of the RNAs are library labels; protein concentration not given here; high values mean tight binding.
Molecule B1 returned a binding signal of 0.434 enrichment R.

With B2, the binding signal was determined as 0.672 enrichment R. Under B3 stands 0.896 enrichment R; under B4, 0.853 enrichment R. In the case of B5, the binding signal stood at 2.4 enrichment R. Turning to B6, the binding signal was found to be 0.438 enrichment R. Consider B7, for which the binding signal was 2.78 enrichment R.

As to B8, the binding signal was found to be 171 enrichment R. The molecule B9 displayed a binding signal of 1.9 enrichment R. The molecule B10 had a binding signal of 29 enrichment R. B11 showed a binding signal of 41.4 enrichment R. In turn, B12 had a binding signal of 12.5 enrichment R.

Regarding B13, the binding signal was 8.5 enrichment R. Under B14 stands 1.07 enrichment R; under B15, 0.713 enrichment R. The figure for B16 is 2.15 enrichment R; for B17 it is 0.993 enrichment R; for B18 it is 0.624 enrichment R.

As to B19, the binding signal worked out at 0.786 enrichment R. Under B20 stands 0.507 enrichment R; under B21, 1.15 enrichment R. B22 returned a binding signal of 1.07 enrichment R.
